Laboratory results from PubChem BioAssay AID1159580 (chemical genetic matrix, 2015).
Hit rate of the full screen: of about 5,500 compounds, about 2,000 (36%) were called active. Another 18% or so got no clear call; they are omitted. Rule as the data show it: active = normalized growth mostly below about 0.91 (no sharp cut-off); inconclusive = no clear call, values can overlap the other calls; inactive = mostly above about 0.92. This is one part of the list.

Test: chemical genetic growth profiling, strain panel (AID 1159580);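 also: tested at 20 µM; growth read once vehicle control cultures reached saturation at 30 °C; 1 = growth at the plate median or of vehicle wells; lower values mean less growth of the strain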
Details: growth OD
[1] = S. cerevisiae deletion strains, locus YJR075W, strain HOC1, hits give low values
[2] = S. cerevisiae deletion strains, locus YNL153C, strain GIM3, hits give low values
[3] = S. cerevisiae deletion strains, locus YPL055C, strain LGE1, hits give low values
[4] = S. cerevisiae deletion strains, locus YPL241C, strain CIN2, hits give low values

Measured: normalized growth

COCC(=O)O[C@]1(CCN(C)CCCc2nc3ccccc3[nH]2)CCc2cc(F)ccc2[C@@H]1C(C)C
inactive: S. cerevisiae deletion strains, locus YAL040C, strain CLN3, hits give low values 1 | S. cerevisiae deletion strains, locus YCL061C, strain MRC1 (second series), hits give low values 1 | S. cerevisiae deletion strains, locus YDR363W, strain ESC2, hits give low values 1 | S. cerevisiae deletion strains, locus YER002W, strain NOP16, hits give low values 1.02 | [1] 0.967 | [2] 0.941 | S. cerevisiae deletion strains, locus YNL175C, strain NOP13, hits give low values 1.03 | S. cerevisiae deletion strains, locus YNL197C, strain WHI3, hits give low values 1.04 | S. cerevisiae deletion strains, locus YNL224C, strain SQS1, hits give low values 1.03 | S. cerevisiae deletion strains, locus YOR083W, strain WHI5 (second series), hits give low values 1.03 | [3] 0.929 | [4] 0.985

O=C(O)CCNC(=S)Nc1cccc(C(F)(F)F)c1
inactive: S. cerevisiae deletion strains, locus YAL013W, strain DEP1, hits give low values 0.998 | S. cerevisiae deletion strains, locus YBR229C, strain ROT2, hits give low values 1.01 | S. cerevisiae deletion strains, locus YCL061C, strain MRC1, hits give low values 0.99 | S. cerevisiae deletion strains, locus YDL101C, strain DUN1, hits give low values 1.01 | S. cerevisiae deletion strains, locus YDL134C, strain PPH21, hits give low values 0.983 | S. cerevisiae deletion strains, locus YDR150W, strain NUM1, hits give low values 1.03 | S. cerevisiae deletion strains, locus YEL061C, strain CIN8, hits give low values 1.02 | S. cerevisiae deletion strains, locus YGR078C, strain PAC10, hits give low values 1.01 | S. cerevisiae deletion strains, locus YGR229C, strain SMI1, hits give low values 0.982 | S. cerevisiae deletion strains, locus YHR030C, strain SLT2, hits give low values 0.996 | S. cerevisiae deletion strains, locus YHR087W, strain rtc3, hits give low values 1.02 | S. cerevisiae deletion strains, locus YJR043C, strain POL32, hits give low values 0.987 | [1] 0.997 | S. cerevisiae deletion strains, locus YLR039C, strain RIC1, hits give low values 0.976 | S. cerevisiae deletion strains, locus YLR058C, strain SHM2 (second series), hits give low values 0.999 | S. cerevisiae deletion strains, locus YLR085C, strain ARP6, hits give low values 0.971 | S. cerevisiae deletion strains, locus YLR262C, strain YPT6, hits give low values 0.986 | S. cerevisiae deletion strains, locus YML094W, strain GIM5, hits give low values 1.11 | S. cerevisiae deletion strains, locus YMR219W, strain ESC1, hits give low values 1 | S. cerevisiae deletion strains, locus YMR263W, strain SAP30, hits give low values 0.984 | [2] 1.01 | S. cerevisiae deletion strains, locus YNL298W, strain CLA4 (second series), hits give low values 0.985 | S. cerevisiae deletion strains, locus YNL322C, strain KRE1, hits give low values 1.01 | S. cerevisiae deletion strains, locus YNR030W, strain Alg12, hits give low values 1.03 | [3] 1.04 | [4] 0.918 | S. cerevisiae deletion strains, locus YPR135W, strain CTF4, hits give low values 1.06 | S. cerevisiae strains, strain wild type, hits give low values 0.966
